A selection: hits, their analogues and other compounds. The true share with any hit is near 19%.
uPA generation: cell surface uPA generation inhibition. Potency, µM (titrated, usually from 38.3 µM), usual class: inhibitors. cell surface uPA generation assay, qHTS. hit rate 0.31% among 330,000; active means well fitted inhibition curve with a large enough effect; inconclusive means small, poorly fitted or top-dose-only effect; inactive means no such curve, though single readings can be large or run the other way; tested in mouse RAW 264.7 cells; further: nearly all actives have a fitted effect of over 55% in size
HT1080-NT tox: kills 2HG-producing HT-1080-NT fibrosarcoma cells | HT-1080-NT fibrosarcoma viability, CellTiter-Glo ATP luminescence, 48 h | Potency, µM (doses to about 46.1 µM), usual class: cytotoxic | hit rate 1.6% among 360,000 | AID 686970;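 further: NT is the 2HG producing partner of a matched IDH1 knockdown line; nearly all actives have a fitted effect of over 55% in size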
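A 48-hour cytotoxicity screen used HT-1080-NT cells plated 2 hours before compound delivery. ATP-based CellTiter-Glo luminescence measured viability, normalized to DMSO and no-cell controls.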
TDP1 cell noCPT: qHTS for Inhibitors of human tyrosyl-DNA phosphodiesterase 1 (TDP1): qHTS in cells in absence of CPT | DT40 Tdp1-/- hTDP1 cells, no CPT, ATP luminescence, 48 h | Potency, µM (titrated, usually from 46.2 µM), actives largely listed as inhibitors | hit rate 15% among 420,000; further: nearly all actives have a fitted effect of over 55% in size
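Camptothecin absent (DMSO only). Human TDP1-complemented DT40 knockout cells, 400 cells/well, 37 °C for minimum 48 hr; ATP measured via CellTiter-Glo, 30 min dark incubation, luminescence.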
DT40 TDP1 CPT: growth inhibition of DT40 Tdp1-/-;hTDP1 cells with camptothecin (screen for TDP1 inhibitors); chicken DT40 Tdp1-/-;hTDP1 cells + 20 nM CPT, ATP luminescence, 48 h; Potency, µM (titrated, usually from 46.2 µM), most hits filed as inhibitors; hit rate 12% among 420,000; AID 686979; further: nearly all actives have a fitted effect of over 55% in size
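Chicken DT40 Tdp1-/- cells complemented with human TDP1, 400 cells/well, exposed to compounds plus 20 nM camptothecin for at least 48 h at 37 C; viability read as ATP content by CellTiter-Glo luminescence.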
HT1080 IDH1KD tx: toxicity to HT-1080 IDH1 knockdown cells (counter line); HT-1080 IDH1 knockdown viability, ATP luminescence, 48 h; Potency, µM (doses to about 46.1 µM), actives largely listed as cytotoxic; hit rate 2% among 360,000; AID 686971
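In this qHTS, HT-1080 cells depleted of IDH1 are exposed for 48 h at 37 °C to compound titrations. Toxicity is scored from CellTiter-Glo luminescence, with DMSO as full viability and medium alone as none.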
IL1B secr inh: inflammasome signaling inhibition, IL-1 beta readout | THP-1 LPS/ATP IL-1B secretion, AlphaLISA, 16 h; hits give low values | activity change, % at 57.5 µM | hit rate 4.7% among 360,000 | AID 743279; in the data active means activity change below about -50%; inconclusive means mostly about -30% to -49%
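THP-1 cells pretreated 1 hr with compounds (up to 57.5 uM final), then stimulated with LPS (250 ng/mL final) plus ATP (1.25 mM final); secreted IL-1B measured by AlphaLISA after 16 hr, decreased signal indicating inhibition.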
Large screens that a line does not name were inactive. Unless noted, the call rests on the fitted dose curve; in most records, active means well fitted curve in the direction sought with a large enough effect; inconclusive means small, poorly fitted or top-dose-only effect, or another doubt; inactive means no such curve, though single readings can be large; an effect the other way counts as inactive or inconclusive.

COC(=O)c1ccc2nc(-c3ccc(Cl)cc3)c(Cc3ccc(OC)cc3C)n2c1	TDP1 cell noCPT inconclusive, DT40 TDP1 CPT inconclusive (no result: uPA generation)
CCO[C@@H]1OC(C(=O)N2CCN(Cc3ccccc3)CC2)=C[C@H](C)[C@H]1CCCO	none
COc1ccc(/C=C/C(=O)OCC(=O)N2c3ccccc3CC2C)cc1OC (stereo not drawn)	none (no result: uPA generation)
Cc1ccc(O)c(NC(=O)CCSc2nc(-c3ccco3)cc(C(F)(F)F)n2)c1	TDP1 cell noCPT 18µM, DT40 TDP1 CPT inconclusive (no result: uPA generation, HT1080-NT tox, HT1080 IDH1KD tx, IL1B secr inh)
CC(=O)NC(CC(=O)Nc1nc(-c2ccc(N(C)S(C)(=O)=O)cc2)cs1)c1ccccc1 (stereo not drawn)	TDP1 cell noCPT 16µM, DT40 TDP1 CPT 21µM, IL1B secr inh inconclusive
CCOc1cc(CNC(=O)Cn2ncn3c(cc4cc(F)ccc43)c2=O)cc(OCC)c1OCC	none (no result: uPA generation, HT1080-NT tox, HT1080 IDH1KD tx, IL1B secr inh)
CN(C)c1ccc(C2C=C(c3ccc(Cl)cc3OC(F)F)Nc3ncnn32)cc1 (stereo not drawn)	HT1080-NT tox inconclusive, TDP1 cell noCPT 18.4µM, DT40 TDP1 CPT 9.2µM, HT1080 IDH1KD tx inconclusive
O=C1c2ccccc2C(=O)N1CCCc1cn(C[C@H]2CC[C@@H]([C@@H]3CC[C@H](Cn4cc(CCCN5C(=O)c6ccccc6C5=O)nn4)O3)O2)nn1	none
CCOC(=O)C1=CCN(S(=O)(=O)c2cccc(Cl)c2)C1c1cccc(C)c1 (stereo not drawn)	TDP1 cell noCPT 18µM, DT40 TDP1 CPT inconclusive (no result: uPA generation)
Cc1ccc(/C(=N/Nc2ncnc3ccccc23)C(=O)O)cc1	HT1080-NT tox inconclusive, TDP1 cell noCPT inconclusive, DT40 TDP1 CPT inconclusive, HT1080 IDH1KD tx inconclusive
CC1=NN(C(N)=S)C(=O)C1N=Nc1cccc(Cl)c1C (stereo not drawn)	TDP1 cell noCPT 8.2µM, DT40 TDP1 CPT 13µM
C/C(=N\Nc1nc(-c2ccccc2O)nc2ccccc12)c1ccccc1	TDP1 cell noCPT 7.3µM, DT40 TDP1 CPT inconclusive
O=C(NCCc1ccccn1)c1cc(-c2ccccc2Cl)nc2ccccc12	TDP1 cell noCPT 18µM
Cc1noc(C)c1C(=O)N1CCCC(C(=O)c2ccc(Cl)cc2)C1 (stereo not drawn)	TDP1 cell noCPT inconclusive
CC(C)C[C@H]1CNC(=S)N1CC1CCCN1C[C@H](Cc1ccccc1)N1C[C@H](Cc2ccccc2)N(CC2CCCCC2)C1=S (stereo partly drawn)	TDP1 cell noCPT inconclusive, DT40 TDP1 CPT inconclusive, HT1080 IDH1KD tx inconclusive, IL1B secr inh inconclusive (no result: uPA generation)
Cc1ccc(-n2nnnc2Sc2nc([N+](=O)[O-])nn2C)c(C)c1	TDP1 cell noCPT inconclusive, DT40 TDP1 CPT 16µM, IL1B secr inh inconclusive
O=[N+]([O-])c1cccc(CON=Cc2ccccc2O)c1	TDP1 cell noCPT inconclusive (no result: uPA generation)
CC1=C(C(=O)Nc2ccc(F)cc2F)C2(CCN(C(C)C)CC2)OC1=O	none (no result: uPA generation, HT1080-NT tox, HT1080 IDH1KD tx, IL1B secr inh)
O=C(NCCc1ccccc1)C(=O)NCC1CCCN1S(=O)(=O)c1ccccc1 (stereo not drawn)	uPA generation inconclusive, TDP1 cell noCPT 10µM, DT40 TDP1 CPT 13µM, HT1080 IDH1KD tx inconclusive
CC(C)c1ccc(NC(=O)Nc2nc(CN)cs2)cc1	TDP1 cell noCPT inconclusive, DT40 TDP1 CPT inconclusive (no result: uPA generation)
CCCOc1ccc(CC(=O)N/N=C\c2ccc(F)cc2)cc1	TDP1 cell noCPT inconclusive
O=C1CCCN1CC(O)CS(=O)(=O)Cc1ccc(Cl)c(Cl)c1 (stereo not drawn)	none
COc1ccc(CCNC(=O)C2(c3cccs3)CCOCC2)cc1	TDP1 cell noCPT inconclusive (no result: uPA generation, HT1080-NT tox, HT1080 IDH1KD tx, IL1B secr inh)
COc1ccc(C(=O)Oc2ccc(F)cc2C(=O)/C=C/c2ccc(OC)c(OC)c2)cc1	HT1080-NT tox inconclusive, TDP1 cell noCPT 13µM, DT40 TDP1 CPT 15µM, HT1080 IDH1KD tx inconclusive
COc1ccc(C2CC(=O)C3=C(C2)NC(C)=C(C(=O)Nc2ccccc2C)C3c2coc3ccc(C)cc3c2=O)cc1OC (stereo not drawn)	TDP1 cell noCPT inconclusive, DT40 TDP1 CPT 20.6µM, HT1080 IDH1KD tx inconclusive (no result: uPA generation)
Cc1ccnc(NS(=O)(=O)c2ccc(NC(=O)c3cc(=O)c4ccccc4o3)cc2)n1	none
Cc1ccc(S(=O)(=O)N2CCC(C(=O)N3CCCCCCC3)CC2)cc1C	TDP1 cell noCPT inconclusive, DT40 TDP1 CPT 16µM (no result: uPA generation)
CCn1c(SCC(=O)N2CCN(c3ccccc3)CC2)nc2c(c1=O)SC(C)C2 (stereo not drawn)	TDP1 cell noCPT 21µM, DT40 TDP1 CPT inconclusive
COc1ccc(NC(=O)c2nc3nc(C)cc(C(F)F)n3n2)c(C)c1	none (no result: uPA generation, HT1080-NT tox, HT1080 IDH1KD tx, IL1B secr inh)
